MARV entry inh: Marburg virus entry inhibition; 300,000 compounds, 1.8% hits; Potency, µM (titrated, usually from 37.8 µM), most hits filed as inhibitors; AID 540276; Marburg virus pseudotyped entry inhibition, cell reporter; calls by dose curve; tested in HEK293 cells
FMDV inh: antivirals against foot and mouth disease virus. 410,000 compounds, 1.2% hits. Potency, µM (highest dose often 57.9 µM), most hits filed as inhibitors. FMDV antiviral cell-based qHTS. AID 1159524; calls by dose curve; tested in HEK293T cells; also: read-out not given here; nearly all actives have a fitted effect of over 45% in size
LASV entry inh: blocks Lassa virus binding to or entry into cells. Lassa virus pseudotype entry inhibition, cell reporter. Potency, µM (top dose mostly 37.9 µM), usual class: inhibitors. 300,000 compounds, 1.2% hits; calls by dose curve; tested in HEK293 cells; also: nearly all actives have a fitted effect of over 50% in size
HCMV antiviral: blocks human cytomegalovirus replication. activity change, negative = inhibition, % at 57.5 µM. HFF cells, HCMV-luciferase reporter, 72 h; active compounds read low. 410,000 compounds, 4.5% hits; in the data active = activity change below about -60%; inconclusive = no clear call, values can overlap the other calls; inactive = above about -39%
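Luciferase read-out from HCMV-luciferase-infected HFFs (MOI 1 PFU/cell) 72 h post infection at 37C; compounds added after 16 h cell attachment; activity normalized between buffer-only basal and Salinomycin (10uM) inhibitor controls.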
Large screens that a line does not name were inactive. In the library only some 6.2% were active in any assay of this set; here they are far more common.

COc1ccc(C(C(=O)NC(C)(C)C)n2c(COc3ccc(C)cc3)nc3ccccc32)cc1 (stereo not given)	none (no result: MARV entry inh, LASV entry inh)
Cc1ccc(-n2c(C)cc(/C=c3/sc4nc5ccccc5n4c3=O)c2C)cc1	MARV entry inh 0.282µM, FMDV inh 1µM, LASV entry inh inconclusive (no result: HCMV antiviral)
CCCCn1c(NC(=O)c2ccccc2Cl)c(C#N)c2nc3ccccc3nc21	MARV entry inh 21µM, HCMV antiviral -60
O=C(NC(c1ccc(Cl)cc1)c1c(O)ccc2ccccc12)c1ccccc1 (stereo not given)	MARV entry inh inconclusive, FMDV inh inconclusive, LASV entry inh inconclusive, HCMV antiviral -101
Fc1cccc(-n2ncc(-c3nnnn3-c3ccccc3)c2C(F)(F)F)c1	LASV entry inh inconclusive
Cc1cccc(C(=O)NCCCNC(=O)c2cccc(C)c2)c1	LASV entry inh inconclusive
O=C(CSCc1c[nH]c(=O)[nH]c1=O)OCC(=O)c1ccc(Br)cc1	none
Cc1c(NS(=O)(=O)c2cc([N+](=O)[O-])ccc2Cl)c(=O)n(-c2ccccc2)n1C	none
Cn1c(N=Nc2ccccc2)nc2ccccc21	MARV entry inh inconclusive, LASV entry inh inconclusive
O=C(NCc1cccnc1)c1ccc(Cl)c(Cl)c1	none
NC(=S)NN=C1c2ccccc2-c2cc(Br)ccc21	MARV entry inh inconclusive, FMDV inh inconclusive
O=c1oc2ccccc2c(N2CCCC2)c1[N+](=O)[O-]	HCMV antiviral -94
O=C(NC(c1ccc(-c2ccccc2)cc1)c1cnccn1)C1CCN(Cc2ccc(Oc3ccccc3)cc2)CC1 (stereo not given)	none (no result: MARV entry inh, LASV entry inh)
CC1(C)CC(=O)C2=C(C1)N1C(=C(C#N)C2c2ccc(Cl)cc2)N=C(N)c2ccccc21 (stereo not given)	MARV entry inh inconclusive, FMDV inh inconclusive, LASV entry inh inconclusive, HCMV antiviral -93
Cc1ccc(C(=O)Nc2ccc3ncccc3c2)cc1	MARV entry inh inconclusive, FMDV inh 14µM, LASV entry inh inconclusive, HCMV antiviral -64
CSCc1ccc(C(=O)N2CCC(N3CCC(C(=O)NC(C)C)CC3)CC2)o1	HCMV antiviral -64
CCN1C/C(=C/c2ccc(N3CCOCC3)cc2)C(=O)/C(=C/c2ccc(N3CCOCC3)cc2)C1	MARV entry inh inconclusive, FMDV inh 28µM, LASV entry inh inconclusive, HCMV antiviral -102
CCOC(=O)c1ccc(N=Nc2c(C)c(C#N)c(O)[nH]c2=O)cc1	none
COc1cc(C(=O)OCc2cc(=O)oc3c(C)c(C)ccc23)ccc1OC(F)F	LASV entry inh inconclusive, HCMV antiviral -65
COc1ccc(C)cc1NS(=O)(=O)c1ccc(NC(=O)CN(c2cc([N+](=O)[O-])ccc2C)S(C)(=O)=O)cc1	MARV entry inh 3.7µM, LASV entry inh inconclusive
CCCn1c(SCCN2CCOCC2)nc2c1c(=O)n(C)c(=O)n2C	none (no result: MARV entry inh, LASV entry inh)
COC(=O)c1cscc1S(=O)(=O)Cc1ccccc1	none (no result: MARV entry inh, LASV entry inh)
CN1CCN(C2=Cc3ccc(Cl)cc3Sc3ccc(F)cc32)CC1	MARV entry inh 7.94µM, LASV entry inh inconclusive
O=C1C=C(Nc2ccc(Cl)cc2Cl)CC(c2ccco2)C1 (stereo not given)	MARV entry inh inconclusive, LASV entry inh inconclusive
Cc1cc(C)cc(-n2ncc3c2CCCC3NC(=O)c2cc(C)[nH]n2)c1 (stereo not given)	MARV entry inh 3.5µM, FMDV inh inconclusive, LASV entry inh inconclusive
CC(=O)Nc1ccc(S(=O)(=O)NCCNS(=O)(=O)c2ccc(NC(C)=O)cc2)cc1	none (no result: MARV entry inh, LASV entry inh)
Cc1cc(C(=O)CSc2nncs2)c(C)n1Cc1ccco1	MARV entry inh 6.31µM, LASV entry inh 4.47µM
CC(C)(C)c1ccc(C(=O)Nc2ccc(N3CCOCC3)cc2)cc1	MARV entry inh inconclusive, HCMV antiviral -78.5 (no result: FMDV inh)
COc1ccccc1CN(Cc1cc2cc(C)ccc2[nH]c1=O)Cc1nnnn1Cc1ccco1	MARV entry inh 12.6µM, FMDV inh inconclusive, LASV entry inh inconclusive
COc1ccc(C2C(C#N)=C(N)Oc3cc(O)ccc32)cc1OC (stereo not given)	MARV entry inh inconclusive
CC(=C\c1ccccc1)/C=C1/SC(=S)N(CCCC(=O)O)C1=O	MARV entry inh inconclusive, FMDV inh inconclusive, LASV entry inh inconclusive, HCMV antiviral -82
CC(=O)NC(c1ccco1)c1cc(Cl)c2cccnc2c1O (stereo not given)	HCMV antiviral -89.3 (no result: MARV entry inh, LASV entry inh)
COc1cccc2cc(C(=O)OCC(=O)NC3CCCC(C)C3C)c(=O)oc12 (stereo not given)	MARV entry inh inconclusive, HCMV antiviral -61
O=C1CCCN2N=C(SCC(=O)Nc3ccc(Cl)cc3)SC2=N1	LASV entry inh inconclusive
C=CCc1ccc(OCc2ccc(C(=O)O)o2)c(OC)c1	MARV entry inh inconclusive, FMDV inh 14.1µM, LASV entry inh inconclusive
CCCN(CCC)CC(O)Cn1c2ccccc2c2ccccc21 (stereo not given)	MARV entry inh 7.1µM
ClCCn1cnc2c(SCc3ccccc3)ncnc21	MARV entry inh 0.89µM, LASV entry inh inconclusive, HCMV antiviral -64
Cn1c(=O)c2c(nc(NCC3CCCC(CN)C3)n2Cc2ccc(Cl)cc2Cl)n(C)c1=O (stereo not given)	HCMV antiviral -99.2 (no result: MARV entry inh, LASV entry inh)
COc1ccc(O)c(/C=N/n2c(-c3ccco3)csc2=Nc2cccnc2)c1	FMDV inh inconclusive, LASV entry inh inconclusive
C#CCNC(=O)C[C@@H]1C[C@@]2(C(=O)OCC)CCC=C2N(Cc2ccco2)C1=O	none (no result: MARV entry inh, LASV entry inh)
COc1ccc(-c2nc3cnc(OC)nc3n(C3CC3)c2=O)cc1	none (no result: MARV entry inh, LASV entry inh, HCMV antiviral)
CC(C)NC(=O)CN1C(=O)c2ccccc2S1(=O)=O	MARV entry inh inconclusive
CN(C)CC/C=C1/c2ccccc2Sc2ccc(Cl)cc21	FMDV inh inconclusive (no result: MARV entry inh, LASV entry inh)
OC1CCN(c2c3c(nc4cc(-c5ccc(Cl)cc5)nn24)CCC3)CC1	none
NC(=O)C1(N2CCCCC2)CCN(Cc2nc(-c3cccs3)no2)CC1	FMDV inh 35µM (no result: MARV entry inh, LASV entry inh)
CCCN1CCc2cccc3c2C1Cc1ccc(O)c(O)c1-3 (stereo not given)	MARV entry inh inconclusive (no result: LASV entry inh, HCMV antiviral)
COc1cc2c(cc1NC(=O)CN1C(=O)NC3(CCc4ccccc43)C1=O)oc1ccccc12 (stereo not given)	MARV entry inh 12µM, LASV entry inh inconclusive
CCCCN(CCCC)S(=O)(=O)c1ccc(C(=O)Nc2nnc(CSC)o2)cc1	MARV entry inh inconclusive, LASV entry inh inconclusive, HCMV antiviral inconclusive
Nc1[nH]n2c(=O)c3c(nc2c1N=Nc1ccccc1)CCCC3	FMDV inh inconclusive, LASV entry inh inconclusive, HCMV antiviral inconclusive
CC(C)=C1C2CCC1C(C(=O)Nc1sc(C)c(-c3ccc(C(C)C)cc3)c1C(N)=O)C2C(=O)O (stereo not given)	MARV entry inh 20.6µM, LASV entry inh inconclusive
N#Cc1ccccc1-c1ccc2ncnc(NCc3ccccc3)c2c1	none (no result: MARV entry inh, LASV entry inh, HCMV antiviral)
O=C(CN1C(=O)c2ccccc2S1(=O)=O)c1ccccc1	MARV entry inh inconclusive, FMDV inh inconclusive, LASV entry inh 4µM, HCMV antiviral -65
CCOC(=O)[C@]12Cc3c(cc(OC)c(OC)c3OC)[C@H]1N(C)C(=O)c1ccccc12	none (no result: MARV entry inh, LASV entry inh)
CCc1cccc(CC)c1NC(=O)CN1CC(C)SC1=NC1CCCCC1 (stereo not given)	MARV entry inh inconclusive, LASV entry inh inconclusive, HCMV antiviral -63
CC(C)c1ccc(NC(=O)CSc2nnc(-c3ccccn3)n2C)cc1	HCMV antiviral inconclusive
CC(C)(C)c1ccc(OCc2ccc(C(=O)N3CCOCC3)o2)cc1	MARV entry inh inconclusive, LASV entry inh 7.94µM, HCMV antiviral -70.8

Screening data deposited in PubChem by National Center for Advancing Translational Sciences (NCATS).
